Data: PubChem BioAssay (NCATS)
Where “and” joins values, the source holds several entries; their conditions need not be identical. Equal values may be shown once. Results filed as inconclusive are left out. The source holds several records for some structures; these can differ, active in one and inactive in another. Calls of active or inactive are those of the source. Unless noted, calls come from the whole dose curve; as a rule, active = well fitted curve in the direction sought with a large enough effect; inconclusive = small, poorly fitted or top-dose-only effect, or another doubt; inactive = no such curve, though single readings can be large; an effect the other way counts as inactive or inconclusive.

Tests used:
Es-2 = experiment: Primary qHTS to identify gynecologic anti-cancer compounds using libraries of approved drugs and bioactive compounds (AID 1345084); conditions: Gynecologic cancer cell panel viability, ATPlite luminescence, 48 h; series mostly up to 57.5 µM; note: nearly all actives have a fitted effect of over 55% in size; note: potency is the fitted concentration of half-maximal effect
Summary of the method: (§1)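 Five-concentration response, 48 h; readout is ATP-driven luciferase luminescence.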

HeLa = experiment: as above; conditions: Gynecologic cancer cell panel viability, ATPlite luminescence, 48 h; series mostly up to 57.5 µM
Summary of the method: as §1

Hek293T = experiment: as above; conditions: Gynecologic cancer cell panel viability, ATPlite luminescence, 48 h, control line for the selectivity index; series mostly up to 57.5 µM
Summary of the method: as §1

JEG-3 = experiment: as above; conditions: Gynecologic cancer cell panel viability, ATPlite luminescence, 48 h; series mostly up to 57.5 µM
Summary of the method: as §1

OV90 = experiment: as above; conditions: Gynecologic cancer cell panel viability, ATPlite luminescence, 48 h; series mostly up to 57.5 µM
Summary of the method: as §1

Tov-21-G = experiment: as above; conditions: Gynecologic cancer cell panel viability, ATPlite luminescence, 48 h; series mostly up to 57.5 µM
Summary of the method: as §1

Tov112D = experiment: as above; conditions: Gynecologic cancer cell panel viability, ATPlite luminescence, 48 h; series mostly up to 57.5 µM
Summary of the method: as §1

[1] = Drug repurposing screens with cells derived from glioblastoma tumor samples (AID 1345199); conditions: GBM patient neurospheres viability, ATP luminescence, 48 h; note: nearly all actives have a fitted effect of over 40% in size; note: potency is the fitted concentration of half-maximal effect; for activity, negative = cell killing: % is set by controls: 0 for no effect and ±100 for the full control effect
Summary of the method: (§2)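 Primary testing used CD133+ neurospheres from four GBM patients, seven concentrations, 48 h exposure and ATP-based viability; confirmation added three slower-growing patient lines.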

SKOV3 = experiment: Primary qHTS to identify gynecologic anti-cancer compounds using libraries of approved drugs and bioactive compounds (AID 1345084); conditions: Gynecologic cancer cell panel viability, ATPlite luminescence, 48 h; series mostly up to 57.5 µM; note: nearly all actives have a fitted effect of over 55% in size; note: potency is the fitted concentration of half-maximal effect
Summary of the method: as §1

astro = experiment: Drug repurposing screens with cells derived from glioblastoma tumor samples (AID 1345199); conditions: viability, ATP luminescence, 48 h; series mostly up to 45.9 µM; note: nearly all actives have a fitted effect of over 40% in size; note: potency is the fitted concentration of half-maximal effect; for activity, negative = cell killing: % is set by controls: 0 for no effect and ±100 for the full control effect
Summary of the method: as §2

[2] = molecular target: Nuclear receptor subfamily 1 group I member 2 (Rattus norvegicus) (UniProt Q9R1A7); experiment: qHTS assay for small molecule activators of the rat pregnane X receptor (rPXR) signaling pathway (AID 651751; call rule not given here; note: 0% is about no effect); conditions: rPXR reporter cells, luciferase (One-Glo), 24 h
PA-1 = experiment: Primary qHTS to identify gynecologic anti-cancer compounds using libraries of approved drugs and bioactive compounds (AID 1345084); conditions: Gynecologic cancer cell panel viability, ATPlite luminescence, 48 h; series mostly up to 57.5 µM; note: nearly all actives have a fitted effect of over 55% in size; note: potency is the fitted concentration of half-maximal effect
Summary of the method: as §1

[3] = qHTS assay to identify inhibitors of the type 1 interferon - major histocompatibility complex class I in skeletal muscle: Counter screen cell viability and HiBit confirmation (AID 1347412); conditions: iHSKM muscle cells + IFN-b, HiBiT or CellTiter-Glo, 24 h; note: potency is the fitted concentration of half-maximal effect; nearly all actives have a fitted effect of over 60% in size
Summary of the method: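 CRISPR HLA-B*08:01-HiBit immortalized human myoblasts (C25cl48) stimulated with 4 ng/ml IFN-beta and compounds (12-point 1:3, top 46 uM final) for 24 h at 37 C. Duplicate plates read by HiBit lytic luminescence or CellTiter Glo ATP.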

[4] = at 46.1 µM (top of the series), tumour line C
[5] = at 45.9 µM (top of the series), tumour line B
[6] = at 45.9 µM (top of the series), tumour line D
[7] = at 46 µM (top of the series), tumour line A

Sequence of Nuclear receptor subfamily 1 group I member 2 (Rattus norvegicus) (Q9R1A7 whole entry, looked up): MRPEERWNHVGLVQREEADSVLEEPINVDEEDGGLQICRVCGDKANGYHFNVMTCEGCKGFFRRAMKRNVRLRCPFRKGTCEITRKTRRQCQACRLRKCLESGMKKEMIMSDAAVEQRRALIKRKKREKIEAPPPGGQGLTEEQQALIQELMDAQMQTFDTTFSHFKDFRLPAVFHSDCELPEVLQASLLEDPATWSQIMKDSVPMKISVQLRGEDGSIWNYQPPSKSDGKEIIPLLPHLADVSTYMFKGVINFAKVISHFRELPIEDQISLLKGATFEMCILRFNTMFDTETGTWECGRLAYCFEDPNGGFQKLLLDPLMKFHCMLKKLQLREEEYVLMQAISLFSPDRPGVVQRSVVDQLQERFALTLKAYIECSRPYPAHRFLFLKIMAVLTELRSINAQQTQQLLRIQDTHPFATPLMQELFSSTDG

CCCCCCCCOc1ccccc1C(=O)Nc1ccc(C(=O)OCC[N+](C)(CC)CC)cc1
active: Potency ([1]; tumour line A) 14.1 µM | Potency ([1]; tumour line B) 17.8 µM
inactive: Potency (Es-2) | Potency (HeLa) | Potency (Hek293T) | Potency (JEG-3) | Potency (OV90) | Potency (Tov-21-G) | Potency (Tov112D) | activity, negative = cell killing [1, 4] -98.5%

CCN(CC)C(=S)SSC(=S)N(CC)CC
active: Potency (Es-2) 15.8 µM | Potency (Hek293T) 8.91 µM | Potency (JEG-3) 28.2 µM | Potency (OV90) 4.47 µM | Potency (SKOV3) 631 nM and 1.41 µM | Potency (astro) 63.1 µM
inactive: Potency (HeLa) | max response [2] -4.1%

Cc1cc(=O)c2c(O)c3c(O)cc(=O)c4c3c3c(cc(O)c1c23)C(C)(C)C=4O
active: Potency (Es-2) 3.16 µM | Potency (HeLa) 2.24 µM | Potency (Hek293T) 2 µM | Potency (PA-1) 2.82 µM | Potency (SKOV3) 3.55 µM | Potency (Tov-21-G) 3.16 µM | Potency (Tov112D) 2.24 µM | Potency (astro) 2.51 µM

O=C(O)c1cc(=O)c2c(OCC(O)COc3cccc4oc(C(=O)O)cc(=O)c34)cccc2o1
inactive: Potency (Es-2) | Potency (HeLa) | Potency (Hek293T) | Potency (OV90) | Potency (PA-1) | Potency (SKOV3) | Potency (Tov-21-G) | Potency (Tov112D) | activity, negative = cell killing [1, 5] -3.77% | activity, negative = cell killing [1, 6] -23.3% | activity, negative = cell killing [1, 7] -3.33% | activity, negative = cell killing [1, 4] 5.01% | Potency (astro)

Cc1c(C(=O)NN2CCCCC2)nn(-c2ccc(Cl)cc2Cl)c1-c1ccc(Cl)cc1
inactive: Potency (Es-2) | Potency (HeLa) | Potency (JEG-3) | Potency (OV90) | Potency (PA-1) | Potency (SKOV3) | Potency (Tov-21-G) | Potency (Tov112D) | activity, negative = cell killing [1, 4] -11.3%
active: Potency ([1]; tumour line A) 5.01 µM | Potency (astro) 35.5 µM

CN(C)C(=O)[C@H](O)[C@H](Cc1ccccc1)NC(=O)c1cc2cc(Cl)ccc2[nH]1
inactive: Potency (Es-2) | Potency (HeLa) | Potency (JEG-3) | Potency (OV90) | Potency (PA-1) | Potency (SKOV3) | Potency (Tov-21-G) | Potency (Tov112D)

COc1ccccc1N1CCN(CCN(C(=O)C2CCCCC2)c2ccccn2)CC1
inactive: Potency (Es-2) | Potency (HeLa) | Potency (OV90) | Potency (PA-1) | Potency (SKOV3) | Potency (Tov-21-G) | Potency (Tov112D)

CN(C)[C@@H](CCOc1cccc2ccccc12)c1ccccc1
inactive: Potency (Es-2) | Potency (HeLa) | Potency (JEG-3) | Potency (PA-1) | Potency (Tov-21-G) | Potency (Tov112D)

CN1CCC(=C2c3ccccc3CCc3sccc32)CC1
inactive: Potency (Es-2) | Potency (HeLa) | Potency (Hek293T) | Potency (JEG-3) | Potency (PA-1) | Potency (Tov-21-G) | Potency (Tov112D)

Nc1ncn([C@H]2C[C@H](O)[C@@H](CO)O2)c(=O)n1
inactive: Potency (Es-2) | Potency (HeLa) | Potency (Hek293T) | Potency (JEG-3) | Potency (OV90) | Potency (SKOV3) | Potency (Tov-21-G) | Potency (astro)

CCN(CC)CCOc1ccc(Cc2ccccc2)cc1
active: Potency (astro) 22.4 µM
inactive: Potency (Es-2) | Potency (HeLa) | Potency (Hek293T) | Potency (JEG-3) | Potency (Tov-21-G) | Potency (Tov112D)

Cc1cc(C2CCCCC2)n(O)c(=O)c1
inactive: Potency (HeLa)
active: Potency (Es-2) 14.1 µM | Potency (Hek293T) 7.08 µM | Potency (PA-1) 2 µM | Potency (SKOV3) 10 µM | Potency (Tov112D) 7.08 µM

COc1cc(Nc2c(C#N)cnc3cc(OCCCN4CCN(C)CC4)c(OC)cc23)c(Cl)cc1Cl
25.1 µM (active) and inactive: Potency (HeLa)
active: Potency (Es-2) 6.31 µM and 14.1 µM | Potency (PA-1) 11.2 µM | Potency (SKOV3) 10 µM | Potency ([3]; HiBiT) 11.1 µM | Potency ([3]; Viability) 24.9 µM

N=C(N)c1ccc2cc(OC(=O)c3ccc(N=C(N)N)cc3)ccc2c1
inactive: Potency (Es-2) | Potency (HeLa) | Potency (Hek293T) | Potency (JEG-3) | Potency (OV90) | Potency (PA-1) | Potency (Tov-21-G) | Potency (Tov112D) | Potency (astro)

Cc1ncc([N+](=O)[O-])n1CC(C)O (configuration not stated)
inactive: Potency (Es-2) | Potency (HeLa) | Potency (Hek293T) | Potency (OV90) | Potency (PA-1) | Potency (SKOV3) | Potency (Tov-21-G) | Potency (Tov112D) | activity, negative = cell killing [1, 5] -7.1% | activity, negative = cell killing [1, 6] 3.12% | activity, negative = cell killing [1, 7] -20.2% | activity, negative = cell killing [1, 4] -8.86% | Potency (astro)
